# High-throughput results as filed in PubChem.
# BoNT F protease: inhibitors of Botulinum neurotoxin F light chain protease | Multiplex microsphere protease cleavage assay, flow cytometry | inhibition, % at 10 µM | AID 588497 | 360,000 compounds, 0.22% hits; in the data active = inhibition above about 35%, passing the limit was not always enough; inconclusive = no clear call, values can overlap the other calls; also: plate controls were buffer without enzyme for full effect and enzyme alone for no effect
# BoNT-A LC inh2: BoNT A light chain protease inhibition | multiplex microsphere protease substrate cleavage, flow cytometry | inhibition, % at 10 µM | 360,000 compounds, 0.17% hits; also: plate controls were buffer without enzyme for full effect and enzyme alone for no effect
# MazEF act: increases E. coli MazEF RNase cleavage of RNA; 350,000 compounds, 0.32% hits; activation, % at 20 µM; P0AE70; FAM/BHQ RNA-DNA oligo cleavage fluorescence, 5 h; AID 504720; in the data active = activation above about 50%
# Autofluor counter: counter-screen for toxin protease inhibitors: compound fluorescence | AID 624483 | compound autofluorescence counterscreen, microsphere flow cytometry; stronger effect = higher value | fluorescence intensity (concentration not given with the values) | 360,000 compounds, 3.1% hits; in the data active = fluorescence intensity above about 16000; inconclusive = no clear call, values can overlap the other calls
# Anthrax LF inh2: inhibitors of Bacillus anthracis lethal factor protease | P15917 | multiplex microsphere protease cleavage assay, LF | inhibition, % at 10 µM | 360,000 compounds, 0.12% hits; also: plate controls were buffer without enzyme for full effect and enzyme alone for no effect
# The depositor's hits bear a star; ? = inconclusive; . = no result given. Hits are enriched below; roughly 3.6% of the tested compounds scored in any of these assays. Rule as the data show it, unless noted: active = inhibition above about 30%; inconclusive = no clear call, values can overlap the other calls; inactive = below that.
SMILES,BoNT F protease,BoNT-A LC inh2,MazEF act,Autofluor counter,Anthrax LF inh2
COc1cc(/C=C(/C#N)C(=O)NCCc2c[nH]c3ccccc23)ccc1OCc1ccccc1F,-1.2,-0.8,27.5,23745*,0.6
Cc1ccc(/C(N)=N/OC(=O)/C=C/c2ccccc2)cc1,12.0,0.0,0.3,4322,0.4
Cc1cc(NS(C)(=O)=O)c(=O)n(Cc2cccc(C(F)(F)F)c2)c1,2.8,-0.5,-10.4,3714,1.3
CS(=O)(=O)N(Cc1ccc(C(=O)NC2CCCC2)cc1)c1ccccc1,2.8,0.2,7.8,4560,-1.3
COc1ccc(S(=O)(=O)NCCSCc2ccccc2C)cc1Br,-0.3,1.1,-12.5,16146*,-1.6
Cc1nc2ncnn2c(C)c1CCC(=O)N1CCCCC1,20.6,3.2,6.8,4106,5.2
Cc1ccccc1N1CCN(CCN2C(=O)CC(=C3c4ccccc4-c4ccccc43)C2=O)CC1,-4.6,-0.5,-12.1,16193*,-1.7
CCCc1nc2ccc(Cl)cn2c1Cc1ccccc1,0.0,3.6,.,5356,13.4
Cc1ccc(-c2csc(=S)n2CC(=O)OCC(=O)NC(C)C(C)C)cc1 (stereo not given),-0.4,0.5,-0.3,16450*,-1.8
COc1ccc(NC(=O)C23CC4CC(C2)CC(n2cnc(Br)n2)(C4)C3)cc1Cl,-3.4,-0.1,-2.6,16232*,-0.8
CC(C)(C)c1ccc(Cn2ccc(-c3ccc4c(c3)OCO4)n2)cc1,-1.0,1.3,-13.6,19826*,-4.2
O=C(c1cccc(C(F)(F)F)c1)N1CCC(O)(CS(=O)(=O)Cc2ccc(Cl)cc2)CC1,-8.2,-3.3,-4.8,17295*,-3.2
N#Cc1cnn(Cc2ccccc2)c1/N=C/N1CCOCC1,-5.4,-0.3,1.2,4195,1.6
Cc1ccc(S(=O)(=O)N2CCN(CC(=O)NC(=O)NCc3ccccc3)CC2)cc1C,-12.1,0.2,95.0*,3972,-7.2
CNC(=S)N/N=C/c1c(C(=O)OC)cnn1-c1ccc(F)cc1F,?,4.0,-1.0,3187,-1.4
COc1cccc(-n2nnc3c(=O)n(CC(=O)N4CCC(Cc5ccccc5)CC4)cnc32)c1,-1.4,?,-9.5,24394*,-3.7
CCc1ccccc1NC(=O)CSc1n[nH]c(-c2cccnc2)n1,-18.0,-0.4,3.1,3495,5.1
O=C(NC1CC1(c1ccccc1)c1ccccc1)c1ccccc1 (stereo not given),-4.7,0.1,6.6,3350,3.0
CC(C)CCC(CCN1CCCC1)c1ccc2c(c1)OCO2 (stereo not given),-9.5,0.0,5.2,6219,-6.8
NC(=O)C1(Nc2ccc(-c3ccc(Br)cc3)cc2)CCCC1,-8.5,-0.4,-3.5,2776,-2.6
CCn1c(NCc2ccco2)nc2ccccc21,-4.3,0.0,2.6,4593,-0.9
CC(NC(=O)c1cc(-c2ccc3c(c2)OCO3)nc2ccccc12)C(C)(C)C (stereo not given),-1.7,0.7,-34.5,21612*,0.7
O=C(NCC(c1cccs1)N1CCOCC1)c1ccc(Cl)nc1 (stereo not given),8.0,1.0,10.5,3470,6.6
COc1ccc(C)cc1-n1nnnc1SC/C(O)=C(\C#N)c1nc2ccccc2[nH]1,-1.1,0.4,1.5,21719*,0.6
COC(=O)c1ccccc1NC(=S)NC(=O)CC(C)C,1.3,2.3,-1.2,22351*,-1.0
SMILES,BoNT F protease,BoNT-A LC inh2,MazEF act,Autofluor counter,Anthrax LF inh2
COc1ccccc1NC(=O)c1cc(S(=O)(=O)N2CCC3(CC2)OCCO3)ccc1F,0.8,-0.2,-3.9,20818*,-0.4
COc1ccc(CCNC(=O)C2CCCN(c3nc4ccccc4s3)C2)cc1OC (stereo not given),11.3,2.7,-4.6,3418,-2.8
Cn1c(N2CCNCC2)nc2ccccc21,-0.1,0.5,4.2,19898*,0.8
COc1ccccc1NS(=O)(=O)c1ccc(NC(=O)N2CCCCC2)cc1,-4.9,-1.4,-3.4,6714,-2.4
CCOC(=O)Cn1nnnc1CN(Cc1cccs1)Cc1cc2cc(C)ccc2[nH]c1=O,19.1,15.8,2.7,16529*,-14.8
O=CNCCCc1nc2ccccc2n1Cc1cccc2ccccc12,2.4,?,-1.0,20866*,-16.5
CCOC(=O)C1=C(C)N(c2ccc(C)cc2)C(=O)/C1=C\c1cccs1,-4.1,-0.9,14.7,16417*,-4.2
C[C@H](CO)N1C[C@H](C)[C@@H](CN(C)S(C)(=O)=O)Oc2ccc(NS(=O)(=O)c3cn(C)cn3)cc2C1=O,-2.9,0.2,9.1,3997,-0.4
Cc1c(OCc2nn[nH]n2)ccc2c(-c3ccccc3)cc(=O)oc12,-12.7,-1.0,-2.5,9006,-3.4
COc1cc(/C=N/N2CCN(Cc3ccc(Cl)cc3)CC2)cc(Br)c1O,36.4*,-3.8,1.6,4715,-2.0
CC(OC(=O)c1ccc(F)c(S(=O)(=O)N2CCOCC2)c1)C(=O)NCC1CCCCC1 (stereo not given),13.4,2.9,-7.8,4786,4.8
CCCCOc1nc(N)nc(-c2ccccc2)n1,-2.7,-0.4,3.2,22127*,-0.5
Cc1nc(=S)n(-c2ccccc2)[nH]1,?,-0.5,-3.3,4287,-3.9
Cn1c(SCC(=O)NCC2CCCO2)nnc1-c1ccco1 (stereo not given),8.2,4.3,0.6,4647,-1.7
Cc1nn(-c2ccc(Cl)cc2)c(Cl)c1/C=N/NC(=O)c1ccc(NS(=O)(=O)c2cccs2)cc1,-6.9,-0.6,-11.5,5367,1.9
Cc1cc(C)n(C(=O)c2c([N+](=O)[O-])c(C)nn2C)n1,-4.2,-3.6,6.9,24146*,-1.0
COc1cc(C(=O)Nc2sc3c(c2C(=O)NCc2ccco2)CCCC3)cc(OC)c1OC,8.3,0.1,-5.3,4964,-4.8
CCCCOC(=O)c1ccc(-c2ccc(/C=N/NC(=S)NCC)o2)cc1,3.3,?,-4.4,16266*,3.5
COc1ccccc1OCCOCCn1cnc2ccccc2c1=O,1.8,?,1.9,19899*,-0.9
CS(=O)(=O)NCCCNc1ccc(C(F)(F)F)cc1[N+](=O)[O-],-0.2,-0.7,0.7,4421,-3.5
CCOc1ccc(C(=O)N(CN2CCCC2=O)c2ccccc2)cc1,0.0,?,-5.3,19439*,-0.3
O=C(Nc1scc(-c2ccccc2)c1C(=O)O)c1ccccc1F,?,3.3,-10.3,4068,19.5
COc1nc(NC(C)(C)C)nc(Oc2ccc(=O)n(-c3ccccc3)n2)n1,-0.6,-0.2,5.7,21751*,0.4
O=C(CN1CCCCC1)Nc1cccc(Oc2ccccc2)c1,-5.7,-2.2,1.7,23011*,0.6
COc1ccc(N2C(=O)c3cccc4c(N(C)CCO)ccc(c34)C2=O)cc1,?,7.1,155.0*,4739,5.5
